The record followed here is the supplement of paper PMC10338343.

± gives the standard deviation.

One test concerns MILI (PIWIL2) piRISC loaded with L1MC piRNA (26 nt). As to the kind of experiment: pre-steady-state target cleavage rate (min^-1); guide: L1MC piRNA 5'p-UAACUAAAUACUAUGCAAGCUGUAGG; MIWI and MILI are mouse PIWI proteins and EfPiwi is from a freshwater sponge; tags in brackets are library labels; higher = faster piRNA-guided slicing of the target. The settings on record: auxiliary factor: 500 nM mouse GTSF1. In a few lines: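 Cleave-'n-Seq used a transcribed, DNA-blocked target RNA library at 0.1 nM and active affinity-purified piRISC with one synthetic guide at 1 nM, with or without 500 nM GTSF1 partner protein, in HEPES–potassium acetate buffer at 33 °C for 0–8 or 0–960 min. Uncleaved targets were sequenced and normalised to depth and to weakly complementary targets, and three trials were pooled with k3 capped at 0.0001 min^-1. The pre-steady-state cleavage rate was estimated by a burst-and-steady-state fit.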
For the sequence UCCUGGAUCAGCUUGCAUAUGUAUUUAGUUA, the “pre-steady-state target cleavage rate” value worked out at 0.00465 ± 0.0046. For UCCUGGAUCAGCUUGCAUAGUAUAAAGUAA, the “pre-steady-state target cleavage rate” value was 0.11 ± 0.024. Take UCCUGGAUGUGCUUGCAUAGUAUAUAGUAA: the “pre-steady-state target cleavage rate” value worked out at 0.0253 ± 0.0079. Take UCCUGGAUGUCCUUGCAAUCUAUUUAGUUA: the “pre-steady-state target cleavage rate” value worked out at 0.00463 ± 0.0037. For the sequence UCCUGGAUGUGGUUGCAUAGUAUUUACUUA, the “pre-steady-state target cleavage rate” value was determined as 0.00985 ± 0.0096.

UCCUGCUACAGCUUGCAUUGUAUUUUCAAA: the “pre-steady-state target cleavage rate” value was 0.0201 ± 0.0084.

On to UCCUGGAACAGGAUGCAUAGUAUUUUCAAA, for which the “pre-steady-state target cleavage rate” value is 0.0202 ± 0.0076.

As to UCCUGGAACAGCAACCAUAGUAUUUAGUAA, the “pre-steady-state target cleavage rate” value turned out to be 0.143 ± 0.019. Same read-out and setting: the result for UCCUGGUACAGCUUGCAUAGAUUUUAGAAA reads 0.00722 ± 0.0042; that for UCCUGGAUGAGCUUGCAUAGUAUAUAGAAA, 0.00651 ± 0.005.

UCCUGGAUCAGCUUGCAUAGUAAAUAGUAA: the “pre-steady-state target cleavage rate” value came out at 0.196 ± 0.033.

On to UCCUGGUACAGCAUGCAUAGUAUUUUCAAA, for which the “pre-steady-state target cleavage rate” value stood at 0.0847 ± 0.026. In the case of UCCUGGAUGUCGUAGCUUAGUAUUUAGUUA, the “pre-steady-state target cleavage rate” value was determined as 0.0118 ± 0.0046.

UCCUGGAACAGCUUGCAUACUAUUUUCAAA: the “pre-steady-state target cleavage rate” value is 0.0161 ± 0.0061.

Regarding UCCUGGAUGACGUUGCAUAGUAUUUAGAAA, the “pre-steady-state target cleavage rate” value is 0.0501 ± 0.014. The same measure, in the same setting: the same measure for UCCUGGAUGAGCUUGCAUGUAUUUAGUUA: 0.0097 ± 0.004; for “UCCUGGAUGUCCUUGCAUAGUAUAAUCAAA [g8:g19:cont:t1A]”: 0.00606 ± 0.0037; for UCCUCCUACAGCUUGCAUAGAUUUUUCAAA: 0.0441 ± 0.013. UCCUGGAUGUCGAUGCAUAGUAUUUAUUA: the “pre-steady-state target cleavage rate” value stood at 0.00695 ± 0.0047.

UCCUGGAUGAGCUUGCAUUCUAUUUAGUUA: the “pre-steady-state target cleavage rate” value came out at 0.0348 ± 0.0092. As to UCCUGGAUGUCGUAGCAUAGUAUUUAGAUA, the “pre-steady-state target cleavage rate” value came to 0.0132 ± 0.0048. The same measure, in the same setting: the same measure for UCCUGGAUGUCCUAGCUUAGUAUUUAGUUA: 0.0102 ± 0.0041; for UCCUGGAUGUGCUUGCAUAGAAUAUAGUUA: 0.00814 ± 0.0043; for UCCUGGAUGUCGAUGCUUAGUAUUUAGUAA: 0.0164 ± 0.0045. Same read-out and setting: the result for UCCUGGAUGUCGAACCAUUGUAUAUAGUUA reads less than 0.0001. The same measure, in the same setting: the same measure for UCCUGGAUGUCGAUGCAUAGUAUUGAGUUA: 0.0608 ± 0.013. Regarding UCCUCCUACAGCUUGCUAUGUAUUUUCAAA, the “pre-steady-state target cleavage rate” value amounted to 0.006 ± 0.0037. Still for that read-out and setting: the same measure for UCCUGCUACAGCUUCCAUAGUAUUUUGUUA: 0.00554 ± 0.0042; for UCCUGGAUGUCGAAGCAUAGUAUUGAGUUA: 0.00685 ± 0.0034. As for UCCUGCUACAGCUUGCAUUCUAUUUACAAA, the “pre-steady-state target cleavage rate” value turned out to be 0.0141 ± 0.0062. UCCUCCUACAGCUUGCAUAGUAUAAUCAAA: the “pre-steady-state target cleavage rate” value came out at 0.122 ± 0.029. As for UCCUGGAUCAGCUUCGAUAGUAUUUAGUAA, the “pre-steady-state target cleavage rate” value was 0.158 ± 0.016. On the same count and under the same terms, the same measure for UCCUGGAUGUCGUUCAUAGUAUUUAGUUA: 0.013 ± 0.0035.

The test is the same for the next values; noted with them: auxiliary factor: none (no GTSF1).
Regarding UCCUGGAUGUCGAACCAAAGUAAUUAGUUA, the “pre-steady-state target cleavage rate” value is less than 0.0001.

Consider UCCUGGAUGUCGAACGUUAGAUUUUAGUUA, for which the “pre-steady-state target cleavage rate” value was less than 0.0001.

Consider UCCUGGAUGUCGAACGUUAGUAUUUCGUUA, for which the “pre-steady-state target cleavage rate” value was less than 0.0001.

On to UCCUGGAUGUCGAACGAUAGUAUAUUAGUUA, for which the “pre-steady-state target cleavage rate” value was less than 0.0001. Take UCCUGGAUGUCGAACCAUAGUAUGUUAGUUA: the “pre-steady-state target cleavage rate” value was less than 0.0001.

On to UCCUGGAUCAGCUUGGAUAGUAUUUUCAAA, for which the “pre-steady-state target cleavage rate” value was less than 0.0001.
